From PubChem BioAssay AID489037 (National Center for Advancing Translational Sciences (NCATS), 2010)
Results filed as inconclusive are left out. The source made the active and inactive calls. The call rests on the fitted dose curve; in most records, active means well fitted inhibition curve with a large enough effect; inconclusive means small, poorly fitted or top-dose-only effect, or effect the other way; inactive means no such curve, though single readings can be large or run the other way.

molecular target: Nuclear receptor ROR-gamma (Mus musculus) (UniProt P51450); assay: Secondary confirmation assay for inhibitors of ROR gamma transcriptional activity; details: Drosophila S2 Gal4-RORgamma UAS-luciferase reporter, 20 h; series mostly up to 92.2 µM
Source text: NIH Molecular Libraries Probe Production Network [MLPCN] NIH Chemical Genomics Center [NCGC] MLPCN Grant: R03 DA026211-01 Assay Provider: Dan Littman, New York University Keywords: NIH Roadmap, MLPCN, MLI, MLSMR, qHTS, NCGC, qHTS, nuclear hormone receptor, retinoic acid-related orphan receptor, ROR gamma Assay Overview: The retinoic acid-related orphan receptor (ROR) gamma is a transcription factor that has a central role in the differentiation of Th17 cells, a subset of T helper cells that secrete the inflammatory cytokines IL-17, IL-17F, and IL-22. Th17 cells have been implicated in graft versus host disease, autoimmune disease and asthma. ROR gamma is induced in naive T helper cells in the presence of TGF-beta combined with IL-6, IL-21, or IL-23, and thereafter directs the expression of the Th17 lineage cytokines. To study the mechanism of action of ROR gamma, an insect cell-based assay was screened. This Drosophila Schneider cell line was stably transfected with two vectors: a gene expressing a fusion of the Gal4 DNA binding domain and ROR gamma transactivation domain under the control of the metallothionine promoter and a Photinus luciferase reporter regulated by the Gal4 binding site enhancer, UAS. […] Small molecule inhibitors of ROR gamma activity are detected by a decrease in luciferase reporter activity.
Assay Protocol Summary: For screening, 600 cells in 4 uL/well were dispensed into white solid 1536-well plates (Grenier) using a solenoid-based dispenser. Following transfer of 23 nL compound or DMSO vehicle by a pin tool, the plates were incubated 1 hr at ambient temperature, and 1 uL/well copper sulfate (700 uM final concentration) was added. The plates were centrifuged 15 s at 1000 RPM and incubated 20 hr at ambient temperature. After addition of 1.5 uL Photinus luciferase detection reagent, the plates were incubated 10 min at ambient temperature and then read by an ViewLux (Perkin Elmer) to detect luminescence. Keywords: NIH Roadmap, MLPCN, MLI, MLSMR, qHTS, NCGC, qHTS, nuclear hormone receptor, retinoic acid-related orphan receptor, ROR gamma

Nuclear receptor ROR-gamma (Mus musculus), sequence (P51450 whole entry, looked up, the tested form may be a part): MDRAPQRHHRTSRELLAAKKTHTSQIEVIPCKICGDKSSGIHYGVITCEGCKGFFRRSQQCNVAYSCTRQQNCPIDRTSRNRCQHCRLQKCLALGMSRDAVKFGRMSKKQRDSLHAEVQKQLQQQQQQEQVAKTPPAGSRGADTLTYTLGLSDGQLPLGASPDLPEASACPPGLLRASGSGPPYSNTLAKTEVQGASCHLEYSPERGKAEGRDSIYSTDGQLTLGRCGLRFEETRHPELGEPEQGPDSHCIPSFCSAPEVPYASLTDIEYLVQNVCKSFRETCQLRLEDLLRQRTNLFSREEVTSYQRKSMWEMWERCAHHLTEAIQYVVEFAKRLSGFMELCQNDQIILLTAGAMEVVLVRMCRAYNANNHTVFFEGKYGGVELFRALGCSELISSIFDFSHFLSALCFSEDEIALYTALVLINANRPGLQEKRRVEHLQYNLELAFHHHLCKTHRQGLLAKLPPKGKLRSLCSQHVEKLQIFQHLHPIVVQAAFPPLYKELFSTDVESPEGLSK

SMILES	Potency
COc1cc(O)c(C(CC(=O)N2CCCCC2)c2ccc(OC)c(OC)c2)c(OC)c1 (stereo not given)	inactive
CCOc1ccc(-c2cc(CCCC(=O)NCc3cccnc3)no2)cc1	0.724 µM (active)
COc1ccc(CNC(=O)[C@@H](NC(=O)C2CCN(C(=O)[C@@H]3CCCN3C(=O)OC(C)(C)C)CC2)C(C)C)cc1	inactive
CCn1cc(C(=O)O)c(=O)c2cnc(N3CCN(C(=S)NC(=O)c4ccccc4)CC3)nc21	11.5 µM (active)
C#CCOc1cc(OC)cc(OC)c1C(CC(=O)N1CCCC(C)C1)c1ccc2c(c1)OCO2 (stereo not given)	9.11 µM (active)
CCOC(=O)c1sc(NC(=O)c2cc3c(s2)CCC(C)C3)nc1C (stereo not given)	0.144 µM (active)
O=C(CCCN1C(=O)/C(=C/c2ccccc2Cl)SC1=S)Nc1cccnc1	1.82 µM (active)
COc1cc(O)c(C(CC(=O)N2CCCC(CO)C2)c2ccc3c(c2)OCO3)c(OC)c1 (stereo not given)	inactive
COc1cc(O)c(C(CC(=O)N2CCCC(C)C2)c2ccccc2)c(OC)c1 (stereo not given)	7.24 µM (active)
COc1cc(O)c(C(CC(=O)N2CCCC(C(=O)N3CCCCC3)C2)c2ccc3c(c2)OCO3)c(OC)c1 (stereo not given)	inactive
COc1ccc(C(=O)/C=C/c2ccc(OC)cc2OC)c(O)c1	0.575 µM (active)
C=C1Nc2c(-c3ccc(F)cc3)cnn2C(N)=C1c1ccccc1	0.0911 µM (active)
COc1cc(O)c(C(CC(=O)N2CCCC(C)C2)c2ccccc2OC)c(OC)c1 (stereo not given)	inactive
COc1cc(O)c(C(CC(=O)N2CCCC(C)C2)c2ccc3ccccc3c2)c(OC)c1 (stereo not given)	5.75 µM (active)
COc1ccc(C)c(O)c1C(CC(=O)N1CCCC(C)C1)c1ccc2c(c1)OCO2 (stereo not given)	40.7 µM (active)
COc1cc(O)c(C(CC(=O)N2CCCCC2)c2ccc(C)cc2)c(OC)c1 (stereo not given)	32.3 µM (active)
COc1cc(O)c(C(CC(=O)N2CCCC(C)C2)c2cccs2)c(OC)c1 (stereo not given)	7.24 µM (active)
COc1cc(O)c(C(CC(=O)N2CCCC(C)C2)c2ccc(C)cc2)c(OC)c1 (stereo not given)	10.2 µM (active)
Cc1ccc(C)c(/C=N/n2cc(-c3ccccc3)[nH]c2=S)c1	0.575 µM (active)
CCOC(=O)Cn1c(CN2CCc3ccccc3C2)nc2c1c(=O)n(C)c(=O)n2C	5.75 µM (active)

SMILES	Potency
O=C(CCCOc1ccccc1)Nc1nc2ccccc2[nH]1	7.24 µM (active)
COc1cc(OC)c2c(c1)OC(=O)CC2c1ccc2c(c1)OCO2 (stereo not given)	inactive
COc1ccc2nc(NNC(=O)COc3ccccc3)sc2c1	4.57 µM (active)
COc1cc(O)c(C(CC(=O)N2CCCC(C#N)C2)c2ccc3c(c2)OCO3)c(OC)c1 (stereo not given)	inactive
COc1ccc(-c2nnc(-c3ccc(N(C)C)cc3)o2)cc1	1.29 µM (active)
CC(C)(C)c1ccc(S(=O)(=O)Nc2ccc(C(O)(C(F)(F)F)C(F)(F)F)cc2)cc1	20.4 µM (active)
O=S(=O)(c1ccc(NC(=S)N/N=C/c2ccc(Oc3ccccc3)cc2)cc1)N1CCOCC1	1.15 µM (active)
COc1cc(O)c(C(CC(=O)N2CCC(Cc3ccccc3)CC2)c2ccc(OC)c(OC)c2)c(OC)c1 (stereo not given)	inactive
COc1cc(O)c(C(CC(=O)NC2CCC(C)CC2)c2ccc3c(c2)OCO3)c(OC)c1 (stereo not given)	inactive
COc1cc(O)c(C(CC(=O)N2CCCCC2)c2ccc3c(c2)OCO3)c(OC)c1 (stereo not given)	20.4 µM (active)
COCC1CCCCN1C(=O)c1cc(COc2ccc3ncccc3c2)on1 (stereo not given)	11.5 µM (active)
CCC(=O)C1CCCN(C(=O)CC(c2ccc3c(c2)OCO3)c2c(O)cc(OC)cc2OC)C1 (stereo not given)	inactive
COc1cc(O)c(C(CC(=O)N2CCOCC2)c2ccc(OC)c(OC)c2)c(OC)c1 (stereo not given)	inactive
COc1cc(O)c(C(CC(=O)N2CCCC(C)C2)c2cccc3ccccc23)c(OC)c1 (stereo not given)	inactive
Cc1ccc(-c2cn(-c3ccccc3)c3[n+]2CCCS3)cc1	28.8 µM (active)
CCOC(=O)C1CCN(CC(=O)Nc2cc(C)nn2-c2nc3ccccc3s2)CC1	5.75 µM (active)
CCC1CCCN(C(=O)CC(c2ccc3c(c2)OCO3)c2c(O)cc(OC)cc2OC)C1 (stereo not given)	3.23 µM (active)
COc1cc(O)c(C(CC(=O)N2CCCC2)c2ccc3c(c2)OCO3)c(OC)c1 (stereo not given)	inactive
COc1cc(O)c(C(CC(=O)NCc2ccccc2)c2ccc3c(c2)OCO3)c(OC)c1 (stereo not given)	inactive
COc1cc(O)c(C(CC(=O)NCC2CCCCC2)c2ccc3c(c2)OCO3)c(OC)c1 (stereo not given)	inactive
